Hits are enriched below; roughly 12% of the tested compounds scored in any of these assays.
JMJD2A Tudor inh: qHTS Assay for Inhibitors of JMJD2A-Tudor Domain; Lysine-specific demethylase 4A (Homo sapiens), O75164; AlphaScreen JMJD2A-Tudor / H3K4me3 peptide binding; Potency, µM (titrated, usually from 114 µM), inactives show at the highest dose activity change, negative = inhibition, actives largely listed as inhibitors; actives 4.4% (n = 390,000); AID 504339, 2011; also: % is scaled to controls: 0 for no effect and ±100 for the full control effect; nearly all actives have a fitted effect of over 50% in size
PLK1 PBD block: qHTS for Inhibitors of PLK1-PDB (polo-like kinase 1 - polo-box domain): Primary Screen. Plk1 PBD binding of FITC phosphopeptide, fluorescence polarization. Potency, µM, without a hit: max response, negative = inhibition, actives largely listed as inhibitors. actives 2.8% (n = 360,000). AID 720504, 2013; also: series mostly up to about 57 µM; % is scaled to controls: 0 for no effect and ±100 for the full control effect; nearly all actives have a fitted effect of over 65% in size
G9a block: qHTS Assay for Inhibitors of Histone Lysine Methyltransferase G9a; Potency, µM (doses to about 102 µM), inactives show top-dose activity, negative = inhibition, hits mostly inhibitors; actives 8.8% (n = 350,000); G9a H3K9 monomethylation, AlphaScreen, 2 h; Histone-lysine N-methyltransferase EHMT2 (Homo sapiens), Q96KQ7; also: % is scaled to controls: 0 for no effect and ±100 for the full control effect; nearly all actives have a fitted effect of over 75% in size
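Signal arises when biotinylated H3K9 peptide, once monomethylated, bridges streptavidin donor and antibody-captured acceptor beads. Enzyme at 20 nM was preincubated 15 min with test compounds; peptide 500 nM and SAM 20 uM then reacted for 2 h.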
Sfp PPTase inh: qHTS Assay for Inhibitors of Bacillus subtilis Sfp phosphopantetheinyl transferase (PPTase). actives 3.5% (n = 310,000). Potency, µM, for the others: largest response in the series, negative = inhibition, most hits filed as inhibitors. AID 1490, 2009. 4'-phosphopantetheinyl transferase ffp (Bacillus subtilis), Q9F4F7. Biochemical Sfp PPTase activity, qHTS;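 also: the enzyme is Sfp with the accession as filed and its product quenches rhodamine fluorescence; 0% = enzyme reaction without inhibitor and -100% = no enzyme wells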
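After 15 min at room temperature with compound, 15 nM Sfp received 5 uM rhodamine-CoA plus 12.5 uM BHQ-2-ybbR (50 mM Hepes pH 7.6, 10 mM MgCl2). Rate came from the fluorescence difference over 30 min, ex 525/em 598 nm.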
BAZ2B block: qHTS Assay for Inhibitors of BAZ2B; AlphaScreen BAZ2B-H3K14Ac peptide displacement; Potency, µM (top dose mostly 114 µM), without a hit: at the highest dose activity change, negative = inhibition, hits mostly inhibitors; actives 4.4% (n = 360,000); AID 504333, 2011; also: % is scaled to controls: 0 for no effect and ±100 for the full control effect; nearly all actives have a fitted effect of over 60% in size
Target sequence (Q9UIF8 whole entry, looked up): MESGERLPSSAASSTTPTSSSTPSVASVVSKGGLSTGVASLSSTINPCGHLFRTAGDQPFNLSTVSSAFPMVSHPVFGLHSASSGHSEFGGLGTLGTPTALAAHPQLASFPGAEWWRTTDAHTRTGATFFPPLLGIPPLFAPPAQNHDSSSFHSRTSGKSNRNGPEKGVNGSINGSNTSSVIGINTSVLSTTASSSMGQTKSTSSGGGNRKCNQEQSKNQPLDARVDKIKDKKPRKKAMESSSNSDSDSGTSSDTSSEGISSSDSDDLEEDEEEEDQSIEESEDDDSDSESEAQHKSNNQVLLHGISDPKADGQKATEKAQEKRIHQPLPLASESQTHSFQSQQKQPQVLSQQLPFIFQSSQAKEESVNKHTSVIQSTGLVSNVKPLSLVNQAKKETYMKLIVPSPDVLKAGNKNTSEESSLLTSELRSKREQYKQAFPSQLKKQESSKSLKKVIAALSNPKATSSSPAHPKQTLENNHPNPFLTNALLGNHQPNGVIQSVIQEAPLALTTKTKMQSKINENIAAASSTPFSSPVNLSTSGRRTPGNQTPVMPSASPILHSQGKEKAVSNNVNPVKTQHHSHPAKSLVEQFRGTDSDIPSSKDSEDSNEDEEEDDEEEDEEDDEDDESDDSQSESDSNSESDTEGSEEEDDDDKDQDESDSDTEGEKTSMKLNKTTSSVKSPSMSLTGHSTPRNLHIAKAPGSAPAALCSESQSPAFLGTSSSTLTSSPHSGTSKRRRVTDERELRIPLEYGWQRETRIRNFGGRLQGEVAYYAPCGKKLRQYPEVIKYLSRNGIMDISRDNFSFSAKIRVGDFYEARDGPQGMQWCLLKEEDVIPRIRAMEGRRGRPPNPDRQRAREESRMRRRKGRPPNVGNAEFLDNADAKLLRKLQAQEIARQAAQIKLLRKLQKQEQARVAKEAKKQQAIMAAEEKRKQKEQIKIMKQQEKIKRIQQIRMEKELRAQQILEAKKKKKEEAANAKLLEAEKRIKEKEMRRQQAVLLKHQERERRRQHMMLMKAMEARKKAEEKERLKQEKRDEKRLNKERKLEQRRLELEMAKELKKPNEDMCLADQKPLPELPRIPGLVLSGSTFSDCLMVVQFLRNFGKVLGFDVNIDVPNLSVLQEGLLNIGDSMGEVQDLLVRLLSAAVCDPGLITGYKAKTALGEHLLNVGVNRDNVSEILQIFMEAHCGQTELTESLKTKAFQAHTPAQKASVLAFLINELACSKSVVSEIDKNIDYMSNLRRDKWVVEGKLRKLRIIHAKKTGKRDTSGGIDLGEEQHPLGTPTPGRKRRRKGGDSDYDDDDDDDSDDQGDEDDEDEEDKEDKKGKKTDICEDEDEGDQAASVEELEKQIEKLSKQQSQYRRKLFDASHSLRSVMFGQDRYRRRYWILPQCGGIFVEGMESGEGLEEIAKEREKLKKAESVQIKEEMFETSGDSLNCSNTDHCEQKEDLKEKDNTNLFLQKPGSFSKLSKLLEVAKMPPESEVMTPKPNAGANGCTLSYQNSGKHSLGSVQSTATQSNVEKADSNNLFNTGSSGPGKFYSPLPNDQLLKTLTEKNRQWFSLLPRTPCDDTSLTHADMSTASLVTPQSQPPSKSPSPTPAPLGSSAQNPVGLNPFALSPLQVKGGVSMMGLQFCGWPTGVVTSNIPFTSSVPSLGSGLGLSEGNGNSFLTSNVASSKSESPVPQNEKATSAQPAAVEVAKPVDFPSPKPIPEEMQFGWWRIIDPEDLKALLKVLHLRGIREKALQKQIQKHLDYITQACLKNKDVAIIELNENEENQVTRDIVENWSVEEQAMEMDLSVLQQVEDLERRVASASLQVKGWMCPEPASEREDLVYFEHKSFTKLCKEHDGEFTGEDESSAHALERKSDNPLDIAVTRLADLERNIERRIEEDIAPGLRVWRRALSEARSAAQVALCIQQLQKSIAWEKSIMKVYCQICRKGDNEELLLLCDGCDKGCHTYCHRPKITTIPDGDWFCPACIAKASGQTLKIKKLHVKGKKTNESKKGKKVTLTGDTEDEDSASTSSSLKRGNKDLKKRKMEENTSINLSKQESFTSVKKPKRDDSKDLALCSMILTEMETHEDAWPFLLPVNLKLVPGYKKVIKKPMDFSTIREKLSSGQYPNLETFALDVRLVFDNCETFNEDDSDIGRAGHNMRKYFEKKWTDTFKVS
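BAZ2B 50 nM plus b-H3(5-23)K14Ac 50 nM, PBS pH 7.4/0.01% Tween-20, 30 min RT; compound added (max 110 uM), 30 min RT; streptavidin donor/Ni-chelate acceptor beads 10 ug/mL final, 20 min dark; AlphaScreen read.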
HP1b chromo inh: HTS for Inhibitors of HP1-beta Chromodomain Interactions with Methylated Histone Tails; Chromobox protein homolog 1 (Homo sapiens), P83916; AlphaScreen HP1-beta / biotin-H3K9me3 peptide binding; Potency, µM (series often up to 114 µM), inactives show at the highest dose activity change, negative = inhibition, actives largely listed as inhibitors; actives 0.56% (n = 390,000); also: nearly all actives have a fitted effect of over 70% in size
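Compound inhibition of the preformed complex between 50 nM HP1-beta and 50 nM biotinylated H3K9me3 peptide was read by AlphaScreen. Buffer was PBS pH 7.4 with 0.01% Tween-20. Incubations ran 30 min at room temperature, with 10 ug/mL donor/acceptor beads.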
An asterisk follows results filed as active; ? = inconclusive; nt = not tested or not shown; [ ] = dose if it differs, or a comment. Calls follow the shape of the dose curve; as a rule, active = well fitted curve in the direction sought with a large enough effect; inconclusive = small, poorly fitted or top-dose-only effect, or another doubt; inactive = no such curve, though single readings can be large; an effect the other way counts as inactive or inconclusive. Potency is read from the fitted curve at half-maximal effect.

SMILES	JMJD2A Tudor inh	PLK1 PBD block	G9a block	Sfp PPTase inh	BAZ2B block	HP1b chromo inh
C=C(C)C(=O)Nc1cccc(C2=NOC3(C2)C[C@H](C(N)=O)N(C(=O)c2ccccc2C(=O)c2ccccc2)C3)c1 (some centres undefined)	7.9µM*	?	?	-4%	10µM*	?
CCCN(CCC)S(=O)(=O)c1cccc(-c2csc(C)n2)c1	76%	-6%	277%	-1%	43%	70%
COc1ccc(Cc2n[nH]c(=S)n(N)c2=O)cc1	-9%	-20%	?	56µM*	-25%	45%
CC(=O)Nc1ccc2nc(-c3ccncc3)[nH]c2c1	-25%	-5%	5%	-1%	?	23%
CC(=O)NCCc1nc2cc(NS(=O)(=O)c3ccccc3)ccc2n1C	4%	2%	16%	14%	-1%	38%
Cc1ccc(C(C)C)c(OCCNCc2ccccc2)c1	28µM*	-1%	nt	-19%	?	27%
CC[C@H](C)[C@@H]1NC(=O)c2cc([N+](=O)[O-])cc(I)c2NCC[C@@H](C(N)=O)NC(=O)[C@H](CCCN=C(N)N)NC1=O	-28%	3%	14µM*	5%	?	34%
Cc1ccc(Cl)cc1-n1ncc2c(N3CCC(C)CC3)ncnc21	12%	nt	11%[59 µM]	nt	44%	36%
CN1CCN(C(=S)NC(=O)/C=C/c2cccc3ccccc23)CC1	?	-6%	-4%	1%	-1%	2%
CC(=O)Nc1ccc(C2=NNC(=Nc3ccc(S(=O)(=O)N4CCOCC4)cc3)SC2)cc1	-29%	?	2.8µM*	14µM*	-22%	?
Cc1cc2c(=O)n(C)c(SCC(=O)Nc3cccc(O)c3)nc2s1	-20%	?	?	2%	3%	-3%
C=CCNC(=O)/C(=C/c1ccco1)NC(=O)c1ccc(Br)o1	-8%	-12%	?	10µM*	-19%	29%
COc1ccc(C(CNC(=O)C(CCSC)NC(=O)c2ccccc2OC)N2CCCCC2)cc1 (centres undefined)	-22%	7%	32µM*	7%	-26%	5%
O=C1c2ccccc2-c2onc3c(NCCO)cc(NC4CCCCC4)c1c23	7.9µM*	nt	2.2µM*	nt	3.5µM*	?
CCCCCC(=O)Nc1ccc(C(=O)COC(=O)CN2C(=O)NC3(CCCC3)C2=O)cc1	-9%	-4%	-8%	nt	10%	22%
S=c1nn[nH]n1C12CC3CC(CC(C3)C1)C2	50µM*	?	1.4µM*	?	?	-5%
COc1cc(C2CC(=O)Oc3c(C(CCN4CCN(c5ccccc5)CC4)c4ccc(N(C)C)cc4)c(OC)cc(OC)c32)cc(OC)c1OC (centres undefined)	8.9µM*	-9%	?	19%	7.9µM*	?
COc1cc(Cl)cc(/C=N\NC(=O)c2ccc3c(c2)OCO3)c1O	nt	-24%	nt	nt	nt	nt
O=C(O)CCN1C(=O)C2CCCCC2C1=O (centres undefined)	-9%	-3%	-63%	2%	-3%	36%
Cc1c(Cl)cccc1NC(=S)Nc1ccc2[nH]c(=O)[nH]c2c1	5%[11.4 µM]	?	15%[12.7 µM]	56µM*	-24%	-12%
Cc1nc(C)c(-c2csc(Nc3ccc(F)cc3)n2)s1	?	-20%	20µM*	-31%	?	?
O=C(C[C@@H]1C[C@@H]2c3cc(NS(=O)(=O)c4ccc(F)cc4)ccc3O[C@@H]2[C@H](CO)O1)N1CCc2ccccc2C1	nt	-17%	nt	nt	nt	nt
O=C1C(NS(=O)(=O)c2ccc(Cl)cc2)=C(N2CCCCC2)C(=O)c2ccccc21	11µM*	-18%	10µM*	-2%	5.6µM*	?
O=S(=O)(Nc1nc2c(s1)CCCC2)c1ccc(F)cc1	-6%	?	10µM*	17%	-39%	20%
COc1ccc(-c2nc3ccc(NC(=O)COC(C)=O)cc3c(=O)n2Cc2ccccc2)cc1COc1ccc(NC(C)=O)cc1	79µM*	nt	nt	nt	nt	-3%
SMILES	JMJD2A Tudor inh	PLK1 PBD block	G9a block	Sfp PPTase inh	BAZ2B block	HP1b chromo inh
CC1=C(C)CS(=O)N(c2ccc(S(N)(=O)=O)cc2)C1 (centres undefined)	2%	1.5µM*	?	25µM*	1%	61%
COc1ccc(C2C=C3CNS(=O)(=O)C3CC2OC(=O)c2cccs2)cc1 (centres undefined)	-30%	nt	nt	-15%	nt	22%
O=S(=O)(c1ccccc1)c1nc(-c2ccco2)oc1NCc1ccccc1	-33%	-12%	35µM*	3%	-37%	13%
c1ccc(CCn2nnnc2CN2CCCc3ccccc32)cc1	-22%[11.4 µM]	13µM*	?	4%	-35%	-21%
Cn1cc(C(=O)N/N=C/C2=C(N3CCOCC3)C(=C\c3ccccc3)/CC2)ccc1=O	-18%	-9%	-9%[59 µM]	-6%	-4%	14%
CN(C)CC#CCCCCCCC#CCN(C)C	nt	nt	?	2%	6%	nt
Cc1ccc(-c2csc3ncnc(NCCN4CCOCC4)c23)cc1	-8%	-5%	nt	3%	-26%	32%
Cc1cccc(CN2CCN(c3ccccn3)CC2)c1	3.2µM*	2%	nt	nt	nt	?
COc1ccc(Cl)cc1NC(=O)CN(C)C(=O)c1cccc2cccnc12	-21%	-8%	nt	nt	nt	23%
N#CCC(=O)N1CC2(CC(c3cccc(NC(=O)COc4ccc(Cl)cc4)c3)=NO2)C[C@@H]1C(N)=O (some centres undefined)	-9%	4%	-1%[59 µM]	6%	-10%	23%
COc1cccc(OCc2nnc(SCc3cc(=O)[nH]c4ccccc34)o2)c1	-8%[11.4 µM]	24µM*	-42%	-13%	-26%	?
Cc1ccc(S(=O)(=O)NC(=O)CSc2nc3ccccc3s2)cc1	-17%	?	50µM*	3%	-1%	25%
CCCOc1ccc(CC(=O)NNC(=S)Nc2ccccc2)cc1Br	-25%	-13%	?	9%	6%	-10%
CCCn1c(=O)c2ccccc2n2c(SCC(=O)c3ccccc3)nnc12	25µM*	-19%	?	2%	-28%	11%
c1ccc(-c2c3ccccc3nc3[nH]c4ccccc4c23)cc1	-8%	-12%	89µM*	-7%	4%	56%
CSc1nc2sc3c(c2c(=O)n1-c1ccc(C)cc1)CCCC3	-8%	nt	-38%[59 µM]	nt	0%	26%
COc1ccc2oc(C(=O)c3ccccc3)c(N)c2c1	5%[57.1 µM]	-15%	3%	5%	-29%	48%

Screening results as filed in PubChem.
